Experimental data published in paper PMC5540273 (PLoS ONE, 2017).

system: MYLK2; conditions: concentration: 1 μM, replicates: in singlicate; n = 1
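Note: KINOMEscan kinase panel screen.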

In order of rising “%Inh” value:
1. CN1CCN(Cc2cccc(-c3ccc4c(Nc5ccc(Oc6ccccc6)cc5)ccnc4c3)c2)CC1 [GW578342]  0%
2. Fc1ccc(-c2ncn(C3CCNCC3)c2-c2ccnc(Oc3ccc(-c4ccccc4)cc3)n2)cc1 [SB-245391]  0%
3. Cl.NC(=O)c1cccc(Nc2nccc(Nc3ccc(Oc4c(Cl)cccc4Cl)c(Cl)c3)n2)c1 [GW659009]  0%
4. Cc1cccc(Nc2nc(N[C@H]3CCNC3)ncc2C(N)=O)c1.Cl [GSK2197149]  0%
5. c1ccc(-c2n[nH]cc2Nc2ccnc3ccccc23)nc1 [GW694077]  0%
6. CN(C)Cc1ccc(-c2ccc3c(Nc4ccc(Oc5ccccn5)cc4)ccnc3c2)o1 [GW567148]  0%
7. COc1cccc(NC(=O)NC2CCN(c3ccnc(Nc4cc(OC)c(OC)c(OC)c4)n3)C2)c1 (stereo not shown) [GSK1379763]  0%
8. Cc1ccc(C)c(NC(=O)NC2CCN(c3ccnc(Nc4ccc(F)cc4)n3)C2)c1 (stereo not shown) [GSK1379720]  0%
9. CC(=O)N1CCN(c2ccc(Nc3nccc(-c4sc(C(C)C)nc4-c4cccc(NS(=O)(=O)c5cccc(Cl)c5)c4)n3)cn2)CC1 [GSK1660437]  0%
10. Nc1ncnc2c1nc(-c1ccccc1)n2-c1ccccc1 [SKF-97293]  0%
11. COc1cccc(C(=O)Nc2cccc(Oc3ccc4nc(NC(=O)C5CC5)cn4n3)c2)c1  0%
12. COc1cc(Nc2ncc3c(C)nc(-c4cc5ccccc5[nH]4)n3n2)cc(OC)c1OC [GW869516]  0%
13. Cc1ccc(C(=O)N2CC[C@@H](O)C2)cc1-n1c(C)cc(OCc2ccc(F)cc2F)c(Br)c1=O  0%
14. Cl.c1ccc(-c2ccc3c(Nc4ccc5[nH]ccc5c4)ccnc3c2)nc1 [GW440138]  0%
15. CCc1ccc(-c2ccc3c(c2)-c2c(cnn2C)S(=O)(=O)N3C)cc1  0%
16. COc1ccc(Nc2nccc(NCCNC(=O)c3cc4ccccc4s3)n2)cc1 [GSK1379896]  0%
17. Nc1ncc(-c2ccc3nccc(-c4ccncc4)c3c2)cc1S(=O)(=O)N1CCOCC1 [GSK1627798]  0%
18. O=C(NC1CCN(c2ccnc(Nc3ccc(F)cc3)n2)C1)c1cc2ccccc2s1 (stereo not shown) [GSK1379716]  4%
19. CCS(=O)(=O)c1ccc(OC)c(Nc2nccc(-c3c(-c4cccc(NC(=O)c5c(F)cccc5F)c4)nn4ncccc34)n2)c1 [GSK326180]  9%
20. O=C(Nc1cccc(-c2nn3ccccc3c2-c2ccnc(Nc3cccc(F)c3)n2)c1)c1c(F)ccc(F)c1Cl [GSK357952]  10%
21. COc1cc(Nc2nccc(N3CCC(NC(=O)c4cc5ccccc5s4)C3)n2)cc(OC)c1OC (stereo not shown) [GSK1379760]  13%
22. COc1ccc(Nc2nccc(N3CCC(NC(=O)Nc4cccc(OC)c4)C3)n2)cc1 (stereo not shown) [GSK1379742]  14%
23. Cc1ccc(S(=O)(=O)Nc2ccc(Nc3nccc(Nc4cccc5[nH]ncc45)n3)cc2)cc1 [GSK581271]  17%
24. Cc1ccc(F)c(C(=O)Nc2cccc(-c3nn4ccccc4c3-c3ccnc(Nc4cccc(F)c4)n3)c2)c1F [GSK361061]  17%
25. COc1cccc(C2=C(Nc3ccc(Cl)c(C(=O)O)c3)C(=O)NC2=O)c1 [SB-390769]  21%
26. Cc1occc1-c1ncc(OC[C@@H](N)Cc2c[nH]c3ccccc23)cc1-c1ccc2[nH]nc(C)c2c1.O=C(O)C(F)(F)F [GSK682037]  21%
27. O=C(O)C(F)(F)F.O=C(O)C(F)(F)F.O=c1[nH]ccc2nc(N[C@@H]3CCCNC3)nc(Nc3ccc(S(=O)(=O)N4CCOCC4)cc3)c12 [GSK2177277]  33%
28. COC(=O)Nc1nc2ccc(Oc3ccc(NC(=O)Nc4cc(C(F)(F)F)ccc4F)cc3)cc2n1C.Cl [GW692089]  36%
29. C[C@@H](Oc1cc(-n2cnc3cc(-c4ccnc(NCCS(C)(=O)=O)c4)ccc32)sc1C(N)=O)c1ccccc1Cl [GSK907232]  53%
30. Cl.Cl.NCC(C(=O)Nc1cc(Br)c(-c2ccnc3[nH]ccc23)s1)c1ccccc1 (stereo not shown) [GSK1269851]  56%
31. Cn1cc(-c2ccc3c(c2)CCN3C(=O)Cc2cccc(Cl)c2)c2c(N)ncnc21 [GSK2606590]  71%
32. CNC(=O)c1ccccc1Nc1nc(Nc2ccc(N3CCOCC3)cc2)ncc1Cl.Cl [GSK1576028]  74%
33. COc1cccc(-c2ccc3c(NC(=O)C4CC4)n[nH]c3n2)c1 [SB-710903]  78%
34. O=C(Nc1n[nH]c2nc(-c3ccc(O)cc3)ccc12)C1CC1 [SB-710363]  79%
35. Cn1cc(-c2ccc3c(c2)CCN3C(=O)Cc2cccc(F)c2)c2c(N)ncnc21 [GSK2603358]  83%
36. O=C(Nc1n[nH]c2cc(-c3ccoc3)ccc12)C1CC1 [SB-738481]  89%
37. COc1cc(Nc2nccc(-c3c(-c4cccc(NC(=O)c5c(F)cccc5F)c4)nn4ccccc34)n2)cc(OC)c1OC [GSK323521]  91.6%
